{
  "source": "PubChem BioAssay (Tox21)",
  "note": "Results filed as inconclusive are left out. A number with no mark means an inactive call. The source made the active and inactive calls. The call rests on the fitted dose curve; in most records, active means well fitted cell-killing curve with a large enough effect in the repeat runs; inconclusive means weak or mixed curves; inactive means no such curve, though single readings can be large or run the other way. On the % scale 0 is the no-effect control and ±100 the full control effect.",
  "data": [
    {"assay": "qHTS assay to identify small molecule antagonists of the androgen receptor (AR) signaling pathway - cell viability counter screen (AID 743033; further: nearly all actives have a fitted effect of over 45% in size)", "details": "AR-bla HEK293 viability, CellTiter-Glo luminescence, 16 h; series mostly up to 58.5 µM; activity change, negative = cytotoxicity: at the top concentration", "excerpt": "National Center for Advancing Translational Sciences [NCATS]\nNIH Chemical Genomics Center [NCGC]\nU.S. Environmental Protection Agency [EPA]\nNational Institutes of Environmental Health Sciences [NIEHS]\nNational Toxicology Program [NTP]\nU.S. Food and Drug Administration [FDA]\nAndrogen receptor (AR), a nuclear hormone receptor, plays a critical role in AR-dependent prostate cancer and other androgen related diseases. Endocrine disrupting chemicals (EDCs) and their interactions with steroid hormone receptors like AR may cause disruption of normal endocrine function as well as interfere with metabolic homeostasis, reproduction, developmental and behavioral functions. To identify the compounds that inhibit AR signaling, GeneBLAzer AR-UAS-bla-GripTite cell line (Invitrogen, Carlsbad, CA, USA) containing a beta-lactamase reporter gene under control of an Upstream Activator Sequence (UAS) stably integrated into HEK293 cells was used to screen the Tox21 10K compound library. The cytotoxicity of the Tox21 compound library against the AR-bla cell line was tested in parallel by measuring the cell viability using CellTiter-Glo assay in the same wells.\nTox21 Assay Protocol Summary:\nAR-bla cells were dispensed at 2,000 cells/5 uL of assay medium per well into black wall/clear-bottom 1536-well plates using a Multidrop Combi (ThermoFisher Scientific, Waltham, MA) dispenser. After the assay plates were incubated at a 37C and 5% CO2 for 4 hr, 23 nL of compounds dissolved in DMSO, positive controls or DMSO only was transferred to the assay plate by a Pintool station (Kalypsys, San Diego, CA), followed by addition of 1 uL of agonist (R1881) in culture medium using a Bioraptr Flying Reagent Dispenser (FRD) workstation (Beckman Coulter, Indianapolis, IN, USA). The plates were incubated at a 37C and 5% CO2 for 16 h. After 1 uL of LiveBLAzerTM B/G FRET substrate was added using a Bioraptr FRD, the plates were incubated at room temperature for 2 h and fluorescence intensity was measured by an Envision plate reader (PerkinElmer, Shelton, CT). For cell viability readout that measures cytotoxicity, 4 ul/well of CellTiter-Glo reagent was added into the assay plates using a Bioraptr FRD. After 30 min incubation at room temperature, the luminescence intensity in the plates was measured using a ViewLux (PerkinElmer) plate reader.", "units": {"activity change, negative = cytotoxicity": "%"}, "values": [
      {"smiles": "ClCCBr", "outcome": "inactive"},
      {"smiles": "CCN(CC)c1ccccc1", "outcome": "inactive"},
      {"smiles": "CCOP(OCC)OCC", "outcome": "inactive"},
      {"smiles": "CCCCCCCCCl", "outcome": "inactive"},
      {"smiles": "CN=C=S", "outcome": "inactive"},
      {"smiles": "CCCCOC(=O)c1ccccc1C(=O)OCCCC", "outcome": "inactive"},
      {"smiles": "O=c1n(Cl)c(=O)n(Cl)c(=O)n1Cl", "outcome": "inactive"},
      {"smiles": "CC(C)(C)OOC(=O)c1ccccc1", "outcome": "inactive"},
      {"smiles": "C=CCO", "outcome": "inactive"},
      {"smiles": "O=c1ccc(=O)[nH][nH]1", "outcome": "inactive"},
      {"smiles": "Clc1cccc(Cl)c1Cl", "outcome": "inactive"},
      {"smiles": "c1ccc(OP(Oc2ccccc2)Oc2ccccc2)cc1", "outcome": "inactive"},
      {"smiles": "CC(C)(C)OOC(C)(C)C", "outcome": "inactive"},
      {"smiles": "CC1OC(C)OC(C)O1", "note": "(stereo not given)", "outcome": "inactive"},
      {"smiles": "CC(C)OC(=O)Nc1cccc(Cl)c1", "outcome": "inactive"},
      {"smiles": "Cc1ccc(N)cc1Cl", "outcome": "inactive"},
      {"smiles": "O=S(=O)(c1ccc(O)cc1)c1ccc(O)cc1", "outcome": "inactive"},
      {"smiles": "CCC(C)(CC)c1cc(NC(=O)c2c(OC)cccc2OC)on1", "outcome": "inactive"},
      {"smiles": "Cc1ccccc1O", "outcome": "inactive"},
      {"smiles": "O=NN1CCCCCCC1", "outcome": "inactive"},
      {"smiles": "COC(=O)NS(=O)(=O)c1ccc(N)cc1", "outcome": "inactive"},
      {"smiles": "O=Cc1cccc(Oc2ccccc2)c1", "activity change, negative = cytotoxicity": -0.16},
      {"smiles": "BrCCBr", "outcome": "inactive"},
      {"smiles": "c1ccc2c(c1)oc1ccccc12", "outcome": "inactive"},
      {"smiles": "CC(C)OC(=O)Nc1ccccc1", "outcome": "inactive"},
      {"smiles": "COc1ccc2c3c1O[C@H]1[C@@H](O)C=C[C@H]4[C@@H](C2)N(C)CC[C@@]341", "outcome": "inactive"},
      {"smiles": "CC(Oc1ccc(Cl)cc1Cl)C(=O)O", "note": "(stereo not given)", "outcome": "inactive"},
      {"smiles": "C[C@]12CC[C@H]3[C@@H](CC[C@@]45O[C@@H]4C(O)=C(C#N)C[C@]35C)[C@@H]1CC[C@@H]2O", "outcome": "inactive"},
      {"smiles": "COCCl", "outcome": "inactive"},
      {"smiles": "CON(C)C(=O)Nc1ccc(Cl)c(Cl)c1", "activity change, negative = cytotoxicity": -16.4},
      {"smiles": "CCC[N+](=O)[O-]", "outcome": "inactive"},
      {"smiles": "CN(C)[C@@H]1C(=O)C(C(N)=O)=C(O)[C@@]2(O)C(=O)C3=C(O)c4c(O)cccc4[C@@](C)(O)[C@H]3C[C@@H]12", "outcome": "inactive"},
      {"smiles": "C#CCN(C)[C@H](C)Cc1ccccc1", "outcome": "inactive"},
      {"smiles": "Cc1cc(Cl)ccc1O", "outcome": "inactive"},
      {"smiles": "CC(C)NC(=O)N1CC(=O)N(c2cc(Cl)cc(Cl)c2)C1=O", "outcome": "inactive"},
      {"smiles": "CCOC(=O)c1ccccc1C(=O)OCC", "outcome": "inactive"},
      {"smiles": "Nc1ccc(Cc2ccc(N)cc2)cc1", "outcome": "inactive"},
      {"smiles": "CCCCCOC(=O)c1ccccc1C(=O)OCCCCC", "outcome": "inactive"},
      {"smiles": "CC(NC(C)(C)C)C(=O)c1cccc(Cl)c1", "note": "(stereo not given)", "outcome": "inactive"},
      {"smiles": "Clc1ccc(Cl)cc1", "outcome": "inactive"}
    ]}
  ]
}
